# Assay outcomes deposited in PubChem by National Center for Advancing Translational Sciences (NCATS).
# An excerpt weighted towards active compounds, which were near 12% of everything screened.
# Pf growth 48h = Primary qHTS for delayed death inhibitors of the malarial parasite plastid, 48 hour incubation; P. falciparum luciferase growth in erythrocytes, 48 h; Potency, µM (titrated, usually from 28.7 µM), without a hit: at the top dose activity change, negative = inhibition, usual class: inhibitors; actives 5.9% (n = 310,000); AID 504832, 2011; further: on the % scale 0 is the no-effect control and ±100 the full control effect
#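 Erythrocytes infected with P. falciparum carrying an integrated firefly luciferase reporter (2% hematocrit, 0.1% parasitemia final) were exposed to compounds in RPMI 1640 with 0.5% Albumax at 37 C, 5% CO2. Growth inhibition was scored as reduced luminescence.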
# NS1 function inh = qHTS Assay for Inhibitors of Influenza NS1 Protein Function | Potency, µM (doses to about 46.1 µM), inactives show at the top dose activity, positive = more growth | actives 0.4% (n = 270,000) | AID 2326, 2010; calls by dose curve; further: actives are rising curves; nearly all actives have a fitted effect of over 50% in size
#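 Compounds were scored for reversing the slow growth caused by influenza A NS1 in S. cerevisiae, measured by optical density at 600 nm. Assay medium contained 2% galactose at pH 6.0; NS1-free yeast of the same strain were the positive control.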
# SARS PLP yeast = qHTS of Yeast-based Assay for SARS-CoV PLP. S. cerevisiae expressing SARS-CoV PLpro, growth rescue. Potency, µM (doses to about 32.9 µM), for inactives: at the top dose activity, positive = growth rescue, most hits filed as activators. actives 0.19% (n = 330,000). AID 485353, 2010; calls by dose curve; further: 0% is about no effect; nearly all actives have a fitted effect of over 55% in size
# Pf growth 96h = Primary qHTS for delayed death inhibitors of the malarial parasite plastid, 96 hour incubation | P. falciparum luciferase reporter growth, 96 h | Potency, µM (titrated, usually from 28.7 µM), for inactives: at the top dose activity change, negative = inhibition, usual class: inhibitors | actives 6.9% (n = 320,000); further: on the % scale 0 is the no-effect control and ±100 the full control effect
#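 Delayed-death screen, second-generation endpoint: infected erythrocytes, 2% hematocrit, 0.05% parasitemia final; 96 hours at 37 C, 5% CO2; luciferase detection reagent; luminescence decrease equals reduced growth.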
# AMA1-RON2 inh = qHTS for Inhibitors of AMA1-RON; Towards Development of Antimalarial Drug Lead: Primary Screen; AlphaScreen AMA1-biotinylated RON2 peptide binding; Potency, µM (series often up to 58.2 µM), for inactives: at the highest dose activity change, negative = inhibition, actives largely listed as inhibitors; actives 0.2% (n = 360,000);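 further: 0% = vehicle wells and -100% = peptide control; nearly all actives have a fitted effect of over 45% in size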
#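 AMA1 (3D7) with his tag at 25 nM final met compounds first, then biotinylated RON2 peptide at 25 nM; detection used donor plus acceptor beads, 10 µg/mL apiece, read by AlphaScreen after 30 min at room temperature.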
# HCV inhibitor = qHTS Assay for Inhibitors of Hepatitis C Virus (HCV). Huh7.5.1 HCVcc-Cre infection, luciferase reporter, 44 h. Potency, µM (titrated, usually from 41.8 µM), for the others: top-dose activity change, negative = inhibition, most hits filed as inhibitors. AID 651820, 2012. actives 3.4% (n = 340,000); further: on the % scale 0 is the no-effect control and ±100 the full control effect
#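 Infectious HCVcc-Cre (~0.5 moi) was added to cells just after compound, with cells seeded 4 h earlier at 1,000 per well. Luciferase activity after 44 h culture reported infection; substrate was incubated 15 min at room temperature before reading.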
# * = called active by the depositor; ? = inconclusive; . = no result given; [ ] = remark or other dose. Unless noted, the call rests on the fitted dose curve; in most records, active means well fitted curve in the direction sought with a large enough effect; inconclusive means small, poorly fitted or top-dose-only effect, or another doubt; inactive means no such curve, though single readings can be large; an effect the other way counts as inactive or inconclusive. Potency means the concentration at half of the fitted maximal effect.
SMILES,Pf growth 48h,NS1 function inh,SARS PLP yeast,Pf growth 96h,AMA1-RON2 inh,HCV inhibitor
Nc1ccc(N2CCOCC2)cc1C(F)(F)F,9%,2%,0%,1%,-10%,-2%
Cc1cccc(OC(C)C(=O)N/N=C\c2ccncc2)c1 (stereo not given),3%,.,-3%,?,7%,-11%
Cc1nc(/C=C/c2ccccc2)[nH]c(=O)c1-c1ccccc1,184%,4%,13%,241%,-12%,4%
Cc1c(NC(=O)C(C)OC(=O)/C=C/c2ccc3c(c2)OCO3)c(=O)n(-c2ccccc2)n1C (stereo not given),8%,.,4%,?,0%,-14%
O=C(CCC(=O)N1CCOc2ccccc21)NCCc1ccccc1,33%,8%,2%,15µM*,-8%,12%
N/C(=N\OC(=O)Cc1ccc(-c2ccccc2)cc1)c1ccncc1,?,.,-3%,6%,-1%,7%
O=C(C1CCCN(S(=O)(=O)c2ccc(Br)cc2)C1)N1CCN(Cc2ccccc2)CC1 (stereo not given),6.6µM*,-17%,2%,-24%,-15%,11µM*
COc1ccc(C2/C(=C(\O)c3ccc4c(c3)CC(C)O4)C(=O)C(=O)N2Cc2cccnc2)c(OC)c1 (stereo not given),-26%,-32%,0%,?,15%,32%
COC(=O)Cn1c(C(=O)N2CCCC2)cc2c1C[C@H]1CN(C(=O)c3ccccc3)[C@@](Cc3ccc(F)cc3)(C(=O)OC)[C@@H]21,5.2µM*,-22%,16%,8.3µM*,-3%,2%[8.37 µM]
CC1=C(C(=O)N(C(C)C)C(C)C)CC(CC(=O)NCc2cccc3ccccc23)C(=O)N1Cc1ccccc1 (stereo not given),.,.,.,.,-3%,.
CCOC(=O)C1=C(C)Nc2nc3ccccc3n2C1c1ccc(O)cc1 (stereo not given),-22%,-2%,1%,11%,-18%,9%
O=C(NC(=S)NCc1ccccc1)c1ccccc1,-2%,6%,-1%,47%,3%,-10%
COc1cccc(-n2nnc3c(=O)n(CC(=O)NC4CCCC4)cnc32)c1,3%,-1%,5%,0.33µM*,-4%,17%
O=C1[C@H]2[C@@H](c3ccc(F)cc3)N3C(=O)N(c4cccc(Cl)c4)C(=O)[C@@]3(Cc3ccc(Cl)cc3)[C@H]2C(=O)N1C1CCCCC1,4.7µM*,13%,8%,5.2µM*,11%,18%
O=C(Nc1ccc(Cl)cc1)N1CCC(CO)(Cc2ccccc2)CC1,-9%,-3%,-2%,2.6µM*,6%,?
COc1ccc(C(=O)Nc2ccc(Cl)cc2C(=O)NCc2ccco2)cc1OC,10µM*,-52%,4%,22%,-8%,?
COc1ccccc1N(C)S(=O)(=O)c1ccc(C(=O)N2CCCc3ccccc32)cc1,13µM*,1%,-2%,?,-26%,?
COc1cc(/C=N\NC(=O)CC(=O)NCCc2ccccc2)ccc1O,-1%,4%,0%,10µM*,-4%,?
Cc1ccc(CNC(=O)C(=O)NCC2OCCCN2S(=O)(=O)c2ccc(F)cc2)cc1 (stereo not given),-3%,11%,4%,7%,-10%,.
CCOc1ccc(/C=C2/Sc3ccc(C(=O)N4CCOCC4)cc3N(C)C2=O)cc1OC,9.3µM*,-16%,2%,9%,-4%,?
CNc1nc(-c2ccccc2)nnc1C(F)(F)F,18%,-7%,-7%,6%,-8%,-8%
Cc1ccccc1-c1nc2sc3c(c2c(=O)n1N)CCCC3,.,-6%,-15%,4.7µM*,-1%,-5%
COCCNC(=O)c1c(NC(=O)c2ccc(Br)o2)n(Cc2ccccc2)c2nc3ccccc3nc12,13µM*,?,-9%,?,12%,?
